{"source": "the supplement of paper PMC4188521", "data": [{"compound": "CCc1cnn2c(NCc3ccc[n+]([O-])c3)cc(N3CCCC[C@H]3CCO)nc12 [dinaciclib]", "assay": "cell viability remaining relative to DMSO control; higher = less cytotoxic (more viable cells)", "details": "100 nM; 24 h", "method": "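Solid tumor cell lines were treated with dinaciclib (100 nM) for 24 hr. Viability was measured by CellTiter-Glo ATP luminescence and expressed as % of DMSO-treated control wells (mean of 2-6 plates, triplicate wells per plate).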", "units": {"cell viability remaining": "%"}, "values": [{"target": "HCC827", "cell viability remaining": 67.9}, {"target": "H2030", "cell viability remaining": 91.9}, {"target": "SW900", "cell viability remaining": 74.3}, {"target": "HMCB", "cell viability remaining": 37.5}, {"target": "HEC6", "cell viability remaining": 57.7}, {"target": "MFE319", "cell viability remaining": 78.3}, {"target": "59M", "cell viability remaining": 73.2}, {"target": "KPL1", "cell viability remaining": 50.2}, {"target": "SKMEL1", "cell viability remaining": 68.9}, {"target": "HEC265", "cell viability remaining": 46.7}, {"target": "SW948", "cell viability remaining": 72.6}, {"target": "NUGC4", "cell viability remaining": 108}, {"target": "COLO684", "cell viability remaining": 85.6}, {"target": "T84", "cell viability remaining": 76.2}, {"target": "MFE296", "cell viability remaining": 47.4}, {"target": "H1838", "cell viability remaining": 90.6}, {"target": "ESS1", "cell viability remaining": 73.5}, {"target": "A549", "cell viability remaining": 55.3}, {"target": "DLD1", "cell viability remaining": 46.8}, {"target": "OAW28", "cell viability remaining": 63.1}, {"target": "HCC1187", "cell viability remaining": 21.6}, {"target": "OVSAHO", "cell viability remaining": 61.8}, {"target": "H1944", "cell viability remaining": 76.9}, {"target": "MEWO", "cell viability remaining": 52.8}, {"target": "SW1116", "cell viability remaining": 86.8}, {"target": "HUPT4", "cell viability remaining": 9.8}, {"target": "769P", "cell viability remaining": 57.5}, {"target": "CAKI1", "cell viability remaining": 63.5}, {"target": "22RV1", "cell viability remaining": 50.2}, {"target": "H2052", "cell viability remaining": 91.9}, {"target": "DBTRG05MG", "cell viability remaining": 81.7}, {"target": "WM2664", "cell viability remaining": 68.9}, {"target": "DKMG", "cell viability remaining": 44}, {"target": "SNU5", "cell viability remaining": 69.5}, {"target": "OV7", "cell viability remaining": 73.4}, {"target": "TOV112D", "cell viability remaining": 16}, {"target": "H226", "cell viability remaining": 56.1}, {"target": "SKNAS", "cell viability remaining": 35}, {"target": "RKO", "cell viability remaining": 49.6}, {"target": "HS940T", "cell viability remaining": 78.6}]}]}
